Data on 40 compounds can be found in PubChem BioAssay (Tox21).

Records with an inconclusive call do not appear. Calls of active or inactive are those of the source. Calls follow the shape of the full dose curve.
% is scaled to controls: 0 for no effect and ±100 for the full control effect.

The nature of the assay: cAMP Responsive Elements (CRE) small molecule agonists, cell-based qHTS assay (AID 1963590). The following applies: CRE-bla HEK293T, beta-lactamase FRET ratio, 3 h; series mostly up to 92.4 µM; activation: at the top concentration. The text has this:
U.S. Tox21 Program National Center for Advancing Translational Sciences [NCATS] Division of Preclinical Innovation [DPI] U.S. Environmental Protection Agency [EPA] National Institutes of Environmental Health Sciences [NIEHS] National Toxicology Program [NTP] U.S. Food and Drug Administration [FDA] Tox21 Assay Overview: CREB (cyclic-AMP Responsive Element Binding Protein) is a cellular transcription factor. It binds to certain DNA sequences called cAMP Responsive Elements (CRE) and regulates the transcription of the genes. […] This cell line can be used to find agonists/antagonists of the cyclic AMP signaling pathway. The activation of the report gene under culture conditions can be detected by fluorescence intensity. This cell line has been used to screen the Tox21 10K compound library to identify agonists that induce oxidative stress.
Tox21 Assay Protocol Summary: CRE-bla Hek 293T cells were suspended in assay medium (DMEM containing 10% dialyzed FBS, 0.1 mM NEAA, 1 mM sodium pyruvate and 25 mM HEPES) and dispensed at 2,000 cells/5 uL /well into 1536-well black wall/clear bottom plates using a Multidrop Combi (ThermoFisher Scientific, Waltham, MA) dispenser. After the assay plates were incubated at 37 C/5% CO2 for 18 hrs, 23 nL of compounds dissolved in DMSO, positive controls or DMSO only was transferred to the assay plate by a pintool workstation (Kalypsys, San Diego, CA). After the plates were incubated at 37 C/5% CO2 for 3 hrs, 1 uL of LiveBLAzer B/G FRET substrate (Invitrogen, Carlsbad, CA) was added to each well using Bioraptr Flying Reagent Dispenser (FRD, Aurora Discovery, San Diego, CA). The plates were incubated at room temperature for 2 h.
(In general: In qHTS, concentration-response curves come from the screen itself.)
In the case of `COc1ccccc1N1CCN(CC(O)COc2cccc3ccccc23)CC1` (stereo not given), the “activation” value was 16.7% [at 42.5 µM] (inactive).
On the same count and under the same terms, with `CNCCCCOc1ccccc1Cc1ccccc1` the figure was 2.09% [at 42.5 µM] (inactive); with `COC(=O)CCSCCC(=O)OC`, -1.9% (inactive).
With `CC(C)(C)CC(C)(C)N`, the “activation” value is 0.327% (inactive).
Take `CC(C)CCCCCCN`: the “activation” value is -0.989% (inactive).
Consider `OC12N=C(c3ccccc3)SC1Cc1cc(Cl)ccc12` (stereo not given), for which the “activation” value was 10.5% (inactive).
Still for that read-out and setting: with `Cc1c(N)c(=O)n(-c2ccccc2)n1C` the figure was -1.44% [at 42.5 µM] (inactive).
Turning to `CCCCN(CCCC)C(=S)SSC(=S)N(CCCC)CCCC`, the “activation” value is -2.93% (inactive).
The same measure, in the same setting: to `CCN(Cc1ccccc1)c1ccccc1` belongs 3.22% (inactive).
On the same count and under the same terms, with `CNC1CCCN(c2c(F)cc3c(=O)c(C(=O)O)cn(C4CC4)c3c2OC)C1` (stereo not given) the figure was -0.0128% [at 42.5 µM] (inactive); with `CNCCCN1c2ccccc2CCc2ccccc21`, 3.47% [at 42.5 µM] (inactive); with `CCCNC(C)(C)COC(=O)c1ccccc1`, -1.58% [at 42.5 µM] (inactive).
Turning to `N[C@@H](C(=O)N[C@@H]1C(=O)N2C(C(=O)O)=C(Cl)CS[C@H]12)c1ccccc1`, the activation was -0.664% [at 8.39 µM] (inactive).
On to `CCc1ccccc1`, for which the “activation” value is 0.939% (inactive).
Consider `CCCCCCNC(=O)n1cc(F)c(=O)[nH]c1=O`, for which the “activation” value was 4.79% [at 42.5 µM] (inactive).
Still for that read-out and setting: with `Nc1ccc(N)c2ccccc12` the figure was 7.9% (inactive).
For the compound `CCC(C)(CCC(C)C)C(=O)O` (stereo not given), the “activation” value was -0.198% (inactive).
For `O=C(Oc1cccc2cccnc12)c1ccccc1`, the “activation” value is 2.77% [at 42.5 µM] (inactive).
Still for that read-out and setting: with `CCCCCCCC/C=C\CCCCCCCC(=O)OC(CO)CO` the figure was -1.27% (inactive); with `CC(CCO)CCCC(C)(C)O` (stereo not given), -2.1% (inactive).
Consider `CC/C=C\CC/C=C/CO`, for which the “activation” value is 0.665% (inactive).
On the same count and under the same terms, with `S=c1nccc[nH]1` the figure was -1.49% (inactive); with `Clc1cccc(-c2cc(Cl)cc(Cl)c2)c1`, -0.201% (inactive); with `O=C(CS(=O)Cc1ccco1)NC/C=C\COc1cc(CN2CCCCC2)ccn1` (stereo not given), -0.421% [at 42.5 µM] (inactive).
In the case of `CCCCC(CC)COP(=O)(O)O` (stereo not given), the “activation” value was 0.0725% (inactive).
Regarding `Cc1ncc(COP(=O)(O)O)c(C=O)c1O`, the “activation” value is -0.98% [at 42.5 µM] (inactive).
`CN1C(=O)c2ccccc2C1=O`: the “activation” value was 8.46% (inactive).
Same read-out and setting: with `O=C(O)CN1C(=O)c2cccc3cccc(c23)C1=O` the figure was -1.43% [at 42.5 µM] (inactive); with `O=C(O)Cn1cnnn1`, 0.0324% [at 42.5 µM] (inactive).
On the same count and under the same terms, to `Cc1nc2ccccc2c(=O)o1` belongs -2.18% (inactive).
Regarding `CCCc1ccc(OCC(=O)N2CCN(C(=O)COc3ccc(CCC)cc3OC)CC2)c(OC)c1`, the “activation” value was 0.542% [at 42.5 µM] (inactive).
Still for that read-out and setting: to `Cc1ccccc1Br` belongs 0.228% (inactive).
Take `COc1cccc(N(C)C(=S)Oc2ccc3c(c2)CCCC3)n1`: the “activation” value is 7.03% [at 42.5 µM] (inactive).
Consider `NC(N)=NS(=O)(=O)c1ccc(N)cc1`, for which the “activation” value is -1.15% [at 42.5 µM] (inactive).
On to `CC(=O)OCC(=O)[C@@]1(O)[C@H](C)C[C@H]2[C@@H]3CCC4=CC(=O)C=C[C@]4(C)[C@@]3(F)[C@@H](O)C[C@@]21C`, for which the “activation” value was 2.77% [at 42.5 µM] (inactive).
On the same count and under the same terms, with `Cc1cc([N+](=O)[O-])ccc1N` the figure was -1.08% (inactive).
In the case of `Oc1ccc2ccccc2c1`, the Potency result is “inactive”.
For `Nc1ccccn1`, the “activation” value was 5.32% (inactive).
Still for that read-out and setting: to `CCOC(=O)[C@@](C)(N)Cc1ccc(O)c(O)c1` belongs 4.68% [at 42.5 µM] (inactive); to `CCCCNCC`, -1.79% (inactive).
